Most compounds without a hit are left out; they make up all but 19% or so of the library.
HT1080 IDH1KD tx: kills HT-1080 cells with IDH1 knockdown | 360,000 tested, 2% active | HT-1080 IDH1 knockdown viability, ATP luminescence, 48 h | Potency, µM (top dose mostly 46.1 µM), for inactives: at the highest dose activity, negative = toxicity, hits mostly cytotoxic;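 note: potency is the fitted concentration of half-maximal effect; 0% = DMSO wells and -100% = cell-free medium wells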
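% activity derives from luminescence (CellTiter-Glo), normalised to DMSO and no-cell wells. HT-1080-IDH1KD cells, 750/well, had 48 h compound exposure at 37 °C.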
TDP1 cell noCPT: qHTS for Inhibitors of human tyrosyl-DNA phosphodiesterase 1 (TDP1): qHTS in cells in absence of CPT | DT40 Tdp1-/- hTDP1 cells, no CPT, ATP luminescence, 48 h | Potency, µM (doses to about 46.2 µM), for the others: top-dose activity change, negative = growth inhibition, hits mostly inhibitors | 420,000 tested, 15% active; note: potency is the fitted concentration of half-maximal effect; nearly all actives have a fitted effect of over 55% in size
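Stably hTDP1-transfected Tdp1-null chicken DT40 cells were treated with library compounds minus camptothecin and grown for at least 48 hr at 37 °C, after which cellular ATP was quantified by luminescence.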
IL-1B inflam inh: inflammasome signaling inhibition, IL-1 beta readout | THP-1 LPS/ATP IL-1B secretion, AlphaLISA, 16 h; active compounds read low | activity change, % at 57.5 µM | 360,000 tested, 4.7% active | AID 743279; in the data active = activity change below about -50%; inconclusive = mostly about -30% to -49%
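Secreted IL-1B measured by AlphaLISA bead assay after 16 h compound exposure of THP-1 cells; compounds (final up to 57.5 uM) added 1 h before LPS (250 ng/mL) and ATP (1.25 mM) stimulation; lower signal means less secretion.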
HT1080-NT tox: kills 2HG-producing HT-1080-NT fibrosarcoma cells | HT-1080-NT fibrosarcoma viability, CellTiter-Glo ATP luminescence, 48 h | Potency, µM (titrated, usually from 46.1 µM), for inactives: top-dose activity, negative = less viability, actives largely listed as cytotoxic | 360,000 tested, 1.6% active | AID 686970;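 note: NT is the 2HG producing partner of a matched IDH1 knockdown line; potency is the fitted concentration of half-maximal effect; 0% = DMSO-treated cells and -100% = media-only wells without cells; nearly all actives have a fitted effect of over 55% in size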
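Fibrosarcoma NT cells, 750 per well in 5% FBS RPMI, were exposed to compound for 48 hours. Viability: CellTiter-Glo luminescence.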
DT40 TDP1 CPT: DT40-hTDP1 cell growth loss with CPT. Potency, µM (highest dose often 46.2 µM), for inactives: at the highest dose activity change, negative = growth inhibition, most hits filed as inhibitors. chicken DT40 Tdp1-/-;hTDP1 cells + 20 nM CPT, ATP luminescence, 48 h. 420,000 tested, 12% active. AID 686979; note: potency is the fitted concentration of half-maximal effect; nearly all actives have a fitted effect of over 55% in size
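Chicken DT40 Tdp1-/- cells complemented with human TDP1, 400 cells/well, exposed to compounds plus 20 nM camptothecin for at least 48 h at 37 C; viability read as ATP content by CellTiter-Glo luminescence.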
The depositor's hits bear a star; u = inconclusive; x = not tested or not shown; [ ] = dose if it differs, or a comment. Unless noted, calls come from the whole dose curve; as a rule, active = well fitted curve in the direction sought with a large enough effect; inconclusive = small, poorly fitted or top-dose-only effect, or another doubt; inactive = no such curve, though single readings can be large; an effect the other way counts as inactive or inconclusive. Unless noted, % is set by controls: 0 for no effect and ±100 for the full control effect.

SMILES	HT1080 IDH1KD tx	TDP1 cell noCPT	IL-1B inflam inh	HT1080-NT tox	DT40 TDP1 CPT
CCN(CC)C(=O)C(Sc1ccccc1)c1ccccc1 (stereo not drawn)	0.8%	u	u	3.0%	-15.1%
CCOC(=O)[C@H]1[C@H]2COc3ccc(OC)cc3[C@@H]2N2C(=O)CN(Cc3ccco3)C(=O)[C@@]12C	26.0%	-25.6%	-17.7	27.4%	u
O=C(c1cccc(S(=O)(=O)NCc2ccccc2)c1)N1CCN(c2ccccc2Cl)CC1	u	u	-17.7	u	14.6µM*
COc1ccccc1OCC(O)Cn1c(=N)n(CCN2CCCCC2)c2ccccc21 (stereo not drawn)	u	16.4µM*	-53.0*	u	u
CSc1nc2ccsc2c(=O)n1-c1ccccn1	8.9%	-4.7%	-3.5	7.4%	-11.8%
CCC(=O)Nc1nc(C)c(-c2csc(Nc3cccc(O)c3)n2)s1	0.461µM*	3.66µM*	-75.1*	u	6.51µM*
CCC(C)CN1C(=O)CSCC1(C)C(=O)Nc1ccc2c(c1)OCCO2 (stereo not drawn)	10.4%	-29.5%	17.5	13.9%	-19.4%
CN=C1CC(SC)=C1c1ccc(C)cc1	2.3%	20.6µM*	-22.0	3.5%	16.4µM*
CN(C)c1ccc(C2CCc3ccccc3N2C(=O)c2ccccc2)cc1 (stereo not drawn)	x	7.94µM*	x	x	11.2µM*
CC(NC(=O)c1cccnc1)C(c1ccccc1)N1CCN(C)CC1 (stereo not drawn)	12.7%	6.7%	18.7	2.4%	0.8%
CN1CCN(c2ccc(NC(=O)CSc3nnnn3-c3ccccc3F)cc2)CC1	-13.2%	-22.5%	-6.6	7.2%	u
Cc1ccc(C(=O)O/N=C/c2c(N3CCOCC3)n(C)c3ccccc23)cc1	3.55µM*	4.11µM*	55.5	3.98µM*	3.26µM*
COc1cccc(NC(=O)CN(C)CC(=O)Nc2ccc(C)c([N+](=O)[O-])c2)c1	-14.9%	10.3µM*	-2.5	-17.3%	u
N#Cc1ccc(C(C(=O)NC2CCCCC2)n2c(=O)c(-c3ccccc3)nc3ccccc32)cc1 (stereo not drawn)	1.5%	u	-15.3	-1.7%	u
CCOc1ccc(S(=O)(=O)N2CCN(CC(O)COc3cccc([N+](=O)[O-])c3)CC2)cc1 (stereo not drawn)	-19.0%	23.1µM*	u	0.8%	14.6µM*
O=C(Nc1nc2ccccc2[nH]1)c1ccc(S(=O)(=O)N2CCOCC2)cc1	7.4%	u	17.8	5.1%	u
COc1ccc(OCc2cc(C(=O)N(Cc3nccn3C)C(C)C)no2)c2ccccc12	-11.5%	11.6µM*	-1.6	1.9%	20.6µM*
Cc1ccnc(NC(=S)NC(=O)c2ccco2)c1	20.0%	-16.9%	23.7	23.9%	18.1%
CCOC(=O)C1(Cc2cccc(OC)c2)CCN(Cc2cccc3c2OCO3)CC1	u	18.4µM*	-1.4	u	u
CC1CC(C)CN(C(=O)Cn2nnc(-c3ccc(Br)cc3)n2)C1 (stereo not drawn)	7.2%	-20.7%	10.3	19.3%	2.9%
CC(=O)c1c(C)[nH]c(C(=O)OCC(=O)N2c3ccccc3NC(=O)C2(C)C)c1C	4.7%	u	41.4	11.1%	34.8%
O=C(CN1CCN(c2ccccc2O)CC1)Nc1ccc(S(=O)(=O)N2CCCCCC2)cc1	-20.7%	u	-15.0	-3.1%	u
O=C(c1ccccc1)N1CCc2cc(CNS(=O)(=O)c3ccccc3Cl)ccc21	x	0.92µM*	x	x	1.3µM*
COc1ccc(C)cc1N(C(=O)c1ccc(C#N)cc1)C1=NC(C)(C)CS1	3.2%	-4.2%	2.0	-3.4%	-1.7%
CCN(CC)c1ccc(C=C(c2nnnn2-c2ccc(C)cc2)c2nnnn2-c2ccc(C)cc2)cc1	-5.0%	-8.9%	-10.9	-3.2%	u
CSCCC(c1nnnn1-c1c(C)cccc1C)N1CCN(C/C=C/c2ccccc2)CC1 (stereo not drawn)	u	18.4µM*	-59.3*	u	u
